SMILES strings stand for the structures.

Sequence of Fibroblast growth factor 10 (Homo sapiens) (O15520 whole entry, looked up): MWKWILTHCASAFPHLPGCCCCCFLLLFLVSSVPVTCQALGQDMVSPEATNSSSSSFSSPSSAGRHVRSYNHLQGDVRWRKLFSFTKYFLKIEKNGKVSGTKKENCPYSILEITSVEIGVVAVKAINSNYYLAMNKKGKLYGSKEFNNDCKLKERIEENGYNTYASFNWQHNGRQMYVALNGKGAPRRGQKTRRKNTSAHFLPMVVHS

The assay has as its target Fibroblast growth factor 10 (Homo sapiens) (UniProt O15520). The assay can be described thus: FGF10 binders on small-molecule microarrays, primary screen, biochemical, small-molecule microarray, 635 nm fluorescence (AID 1102). Conditions: FGF10 binding, fluorescence 635 nm, higher = more signal.
Compound `COc1ccc(C(O)C2C=CC3C(=O)N(c4ccccc4)C(=O)C3N2Nc2ccc(C#N)cc2)c2ccccc12` (stereo not given) displayed a composite z-score of 0.581.

For the compound `COCCOC(=O)N1C(=O)[C@@]2(c3ccccc31)[C@H](C(=O)N1CCN(c3ncccn3)CC1)[C@H]1C(=O)O[C@H](c3ccccc3)[C@H](c3ccccc3)N1[C@@H]2c1ccc(OCCO)cc1`, the composite z-score worked out at 1.24.

`CC=CC(O)C1C=CC2C(=O)N(c3ccccc3)C(=O)C2N1Nc1ccccc1` (stereo not given) gave a composite z-score of 1.11.

In turn, `Cc1ccc(S[C@]2(C(=O)NCC(F)(F)F)CC(=O)N(Cc3ccccc3)[C@@H]2c2ccc(CO)cc2)cc1` displayed a composite z-score of -0.409.

On to `[N-]=[N+]=Nc1ccccc1C[C@@]1(C(=O)O)N=C(c2ccc(OCCCO)cc2)O[C@@H]1c1ccccc1`, for which the composite z-score was 0.0372.

`COCCCNC(=O)[C@]1(Cc2ccccc2CN=[N+]=[N-])N=C(c2ccc(OCCCO)cc2)O[C@@H]1c1ccccc1` had a composite z-score of 0.573.

Compound `CC(C)OC(=O)CC(=O)CC(O)c1cccc(C#N)c1` (stereo not given) gave a composite z-score of 0.632.

For `CCCC=C(CCC)[C@@H](NP(=O)(c1ccccc1)c1ccccc1)c1ccc(C(F)(F)F)cc1`, the composite z-score was determined as 0.0142.

With `CCCN1C(=O)[C@]2(Cc3ccccc3)N=C(c3ccc(OCCCO)cc3)O[C@@H]2c2ccccc21`, the composite z-score was 1.24.

The compound `C[C@]12C(=O)N(CCCCCCO)[C@@H]3C(=O)N(c4ccc(Cl)cc4)CC=CC31O[C@@H]1/C=C\CCCOC(=O)C12` (stereo not given in full) came in with a composite z-score of -0.188.

`COCCOC(=O)N1C(=O)[C@@]2(c3ccccc31)[C@H](c1ccc(OCCO)cc1)N1[C@H](c3ccccc3)[C@H](c3ccccc3)OC(=O)[C@H]1[C@@H]2C(=O)Nc1nc2ccccc2s1` gave a composite z-score of 0.967.

`C=CCN1Cc2ccccc2C[C@@]2(N=C(c3ccc(OCCCO)cc3)O[C@H]2c2ccccc2)C1=O` showed a composite z-score of 1.17.

Take `CN(C)CCCCNC(=O)[C@H]1C[C@H]2C(=O)N3CCC[C@H]3C(=O)N2[C@H]1c1ccc(O)cc1`: the composite z-score was -1.51.

With `COC1(C)CN(Cc2ccccc2Br)[C@H](/C=C/c2ccccc2)[C@H](Cc2ccccc2)O1` (stereo not given in full), the composite z-score is -0.258.

In turn, `COc1cc(OC)c(C(O)C2C=CC3C(=O)N(c4ccccc4)C(=O)C3N2Nc2ccc(C#N)cc2)cc1Br` (stereo not given) showed a composite z-score of 1.18.

In turn, `O=C(O)[C@]1(Cc2ccccc2)N=C(c2ccc(OCCCO)cc2)O[C@@H]1c1ccccc1` returned a composite z-score of -0.74.

For the compound `O=C1c2ccccc2[C@@]2(Cc3ccccc3N(C3CC3)C2=O)[C@H](c2ccc(CO)cc2)N1C1CCCCC1`, the composite z-score is -0.364.

In turn, `COCCOC(=O)N1C(=O)[C@@]2(c3cc(C#CCC(C(=O)OC)C(=O)OC)ccc31)[C@H](c1ccc(OCCO)cc1)N1[C@H](c3ccccc3)[C@H](c3ccccc3)OC(=O)[C@H]1[C@@H]2C(=O)N1CCN(c2ncccn2)CC1` had a composite z-score of 0.994.

Take `O=C1O[C@@H](c2ccccc2)[C@@H](c2ccccc2)N2[C@@H](c3ccccc3OCCO)[C@]3(C(=O)Nc4ccc(C#CCCO)cc43)[C@@H](C(=O)N3CCN(c4ncccn4)CC3)[C@H]12`: the composite z-score worked out at 0.376.

Regarding `COc1cc(CO)cc(I)c1O[C@H]1C=C(C(=O)NCCO)C[C@@H](N(CC2CCCCC2)C(=O)c2ccc(C(F)(F)F)cc2)[C@@H]1O`, the composite z-score is 0.626.

For the compound `Cc1c(NC(=O)/C(C#N)=C/C=C/c2ccccc2[N+](=O)[O-])c(=O)n(-c2ccccc2)n1C`, the composite z-score is 0.386.

`CCC[C@@H]1C[C@@]1(CCC)[C@@H](NP(=O)(c1ccccc1)c1ccccc1)c1ccc(Cl)cc1`: the composite z-score is -0.489.

As for `C=CCN1C(=O)[C@]2(CC=C)N=C(c3ccc(OCCCO)cc3)O[C@@H]2c2ccccc21`, the composite z-score was determined as 0.506.

Consider `O=C1c2ccccc2[C@](Cc2ccccc2I)(C(=O)NCCN2CCOCC2)[C@H](c2ccc(CO)cc2)N1Cc1ccccc1`, for which the composite z-score amounted to 0.712.

In turn, `COC(=O)[C@@]1(Cc2ccc(F)cc2)[C@H]2c3cc(C(=O)N4CCCC4)n(CCc4c[nH]c5ccc(OC)cc45)c3C[C@H]2CN1C(=O)c1ccccc1` returned a composite z-score of 1.53.

`O=C1c2ccccc2[C@](Cc2ccccc2I)(C(=O)NCc2ccccc2)[C@H](c2ccc(CO)cc2)N1C1CCCCC1` showed a composite z-score of 1.37.

Take `COCC(=C=CC[C@H](O)c1cccc(OCCO)c1)C[C@H](O)c1ccccn1`: the composite z-score stood at 1.3.

Turning to `CN1C2C=C(CCCO)C(C3C(=O)N(C(N)=O)C(=O)C32)C1c1cccs1` (stereo not given), the composite z-score amounted to 1.12.

`CN(C)CCCNC(=O)[C@@H]1c2ccccc2C(=O)N(Cc2ccc(OC(F)(F)F)cc2)[C@H]1c1ccc(CO)cc1`: the composite z-score was determined as 0.0228.

The compound `CC(C)(C)OC(=O)CC[C@]1(C(=O)NCCN2CCOCC2)N=C(c2ccc(OCCCO)cc2)O[C@H]1c1ccccc1` gave a composite z-score of -0.426.

The values above are taken from PubChem BioAssay.
